The source made the active and inactive calls. Rule for the calls: active = hit-call score of the fitted dose curve at least 0.9, where 1 is the maximum; inactive = score below 0.9.

The nature of assay [1]: ATG_E_Box_CIS: Attagene CIS-FACTORIAL HepG2 Assay for human Enhancer Box (E-box) (AID 2282936). Conditions: HepG2 E-box cis-reporter transcription, actives raise or lower the signal. The method, boiled down: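 Multiplexed CIS reporter system in transiently transfected HepG2 cells measures native transcription factor activity. Reporter RNA after 24 h exposure is profiled by RT-PCR-capillary electrophoresis.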

Assay [2] in a line: ATG_M_61_CIS: Attagene CIS-FACTORIAL HepG2 Assay for M61 Transcription Factor (Internal Marker) (AID 2282937). Conditions: HepG2 Attagene CIS-FACTORIAL M61 internal marker reporter; actives raise or lower the signal. Put shortly:
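Human liver HepG2, transient MRTU transfection (cis promoter elements), 24 h compound. Total RNA → oligo(dT) RT → PCR → FAM label → HpaI → CE. Internal background marker; bidirectional fitting, DMSO = baseline.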

Assay [3] can be described thus: ATG_EGR_CIS: Attagene CIS-FACTORIAL HepG2 Assay for human Early Growth Response 1 (EGR1) (AID 2282938). Conditions: HepG2 Attagene CIS-FACTORIAL EGR reporter mRNA; actives raise or lower the signal. The method, boiled down: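 Transient transfection of human HepG2 with multiple cis-regulated reporter units, chemical exposure 24 h, total RNA isolated. Reverse transcription, PCR, fluorescent labelling and capillary electrophoresis quantify reporter transcripts; activity fitted bidirectionally against DMSO.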

Assay [4] is described as follows: ATG_M_19_CIS: Attagene CIS-FACTORIAL HepG2 Assay for M19 Transcription Factor (Internal Marker) (AID 2282939). Conditions: HepG2 Attagene CIS-FACTORIAL M19 internal marker reporter; actives raise or lower the signal. Put shortly: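 Signals come from fluorescence of labelled reporter-specific PCR fragments resolved by capillary electrophoresis, following 24 h treatment of HepG2 cells transfected with cis-promoter reporter units; activity was fitted in both directions relative to DMSO.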

Assay [5] is described as follows: ATG_Ets_CIS: Attagene CIS-FACTORIAL HepG2 Assay for human Erythroblast Transformation Specific (ETS) (AID 2282941). Conditions: HepG2 ETS cis-reporter transcription, actives raise or lower the signal. The method, boiled down: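 Steps: transfect HepG2 with multiple reporter units; treat compound 24 h; isolate RNA, DNase-treat, reverse-transcribe; PCR-amplify, label with 6-FAM, digest with HpaI; separate by capillary electrophoresis. Activity fitted both directions versus DMSO.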

In assay [6] the target is Hepatocyte nuclear factor 3-beta (Homo sapiens) (UniProt Q9Y261). The experiment in a line: ATG_FoxA2_CIS: Attagene CIS-FACTORIAL HepG2 Assay for human Forkhead box A2 (FOXA2) (AID 2282942). Conditions: HepG2 cis-reporter transcription factor activity, 24 h; actives raise or lower the signal. The method, boiled down:
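Transient MRTU transfection of HepG2 liver cells; 24 h treatment; total RNA → oligo(dT) RT → PCR → FAM primer extension → HpaI cut → CE. Bidirectional fit vs DMSO.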

Assay [7] in a line: ATG_FoxO_CIS: Attagene CIS-FACTORIAL HepG2 Assay for human Forkhead box O (FoxO) (AID 2282943). Conditions: HepG2 Attagene cis-reporter, FoxO element, mRNA; actives raise or lower the signal. Put shortly: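 Values reflect reporter mRNA induction or loss in HepG2 cells 24 h post-dosing, fitted bidirectionally with DMSO as negative control and baseline. Detection used RT-PCR and fluorescence capillary electrophoresis.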

A short description of assay [8]: ATG_GATA_CIS: Attagene CIS-FACTORIAL HepG2 Assay for human GATA Binding Protein (AID 2282944). Conditions: HepG2 GATA cis-element reporter, Attagene multiplex mRNA; actives raise or lower the signal. Put shortly:
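After transfecting HepG2 cells with multiple cis-regulated reporter units, chemicals are dosed for 24 h; isolated RNA undergoes RT-PCR and fluorescent labeling before capillary electrophoresis, with activity expressed against DMSO.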

Assay [9] can be described thus: ATG_GLI_CIS: Attagene CIS-FACTORIAL HepG2 Assay for human Zinc Finger Protein GLI1 (AID 2282945). Conditions: HepG2, Attagene cis-factorial reporter mRNA, GLI element; actives raise or lower the signal. The method, boiled down:
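HepG2 cells transiently transfected with cis-promoter multiplexed reporter units report endogenous transcription factor activity. After 24 h chemical exposure, reporter mRNA was quantified by RT-PCR, 6-FAM labelling, HpaI digestion and capillary electrophoresis, with bidirectional fitting against DMSO.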

Assay [10] is described as follows: ATG_ISRE_CIS: Attagene CIS-FACTORIAL HepG2 Assay for human Interferon Regulatory Factor 1 (IRF1) binding to an Interferon-Stimulated Response Element (ISRE) (AID 2282948). Conditions: HepG2 ISRE cis-reporter (Attagene), mRNA transcription readout; actives raise or lower the signal. The method, boiled down: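 Transfected HepG2 (multiple reporter transcription units, cis elements) dosed 24 h. RNA → oligo(dT) RT → PCR → 6-FAM primer extension → HpaI → CE. DMSO = negative control/baseline.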

A short description of assay [11]: ATG_M_32_CIS: Attagene CIS-FACTORIAL HepG2 Assay for M32 Transcription Factor (Internal Marker) (AID 2282949).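 Note: background control marker of the multiplexed CIS panel rather than a real target.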 Conditions: HepG2 Attagene cis-factorial M32 reporter, mRNA; actives raise or lower the signal. Put shortly:
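HepG2 cells transiently transfected with multiplexed cis-regulated reporter units, dosed 24 h. Reporter mRNA quantified by RT-PCR, 6-FAM labelling, HpaI digestion and capillary electrophoresis; bidirectional fit vs DMSO.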

Assay [12] in a line: ATG_M_06_CIS: Attagene CIS-FACTORIAL HepG2 Assay for M06 Transcription Factor (Internal Marker) (AID 2282950). Conditions: HepG2 Attagene CIS-FACTORIAL M06 internal marker reporter; actives raise or lower the signal. Put shortly: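 HepG2 liver cells, 24 h exposure. Reporter transcripts from transfected cis-element constructs quantified by RT-PCR/capillary electrophoresis fluorescence. Bidirectional curve fit against DMSO.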

In assay [13] the target is Hypoxia-inducible factor 1-alpha (Homo sapiens) (UniProt Q16665). Kind of assay: ATG_HIF1a_CIS: Attagene CIS-FACTORIAL HepG2 Assay for human Hypoxia Inducible Factor 1 (HIF1A) (AID 2282951). Conditions: HepG2 Attagene cis-factorial HIF1a reporter transcription; actives raise or lower the signal. The method, boiled down:
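Transient MRTU transfection of human HepG2 liver cells, 24 h compound treatment, then total RNA isolation, oligo(dT) reverse transcription, PCR amplification, fluorescent labelling and capillary electrophoresis of reporter fragments. Gain or loss relative to DMSO.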

Assay [14] deals with Hepatocyte nuclear factor 6 (Homo sapiens) (UniProt Q9UBC0). The experiment in a line: ATG_HNF6_CIS: Attagene CIS-FACTORIAL HepG2 Assay for human Hepatocyte Nuclear Factor 6 (HNF6) (AID 2282952). Conditions: HepG2 Attagene cis-factorial HNF6 reporter transcription; actives raise or lower the signal. The method, boiled down:
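HepG2 cells transiently transfected with cis-element-driven multiplexed reporter units measuring endogenous transcription factor activity. After 24 h exposure, reporter mRNA quantified by RT-PCR, FAM-labelled fragments and capillary electrophoresis; bidirectional fitting versus DMSO.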

Assay [15] addresses Heat shock factor protein 1 (Homo sapiens) (UniProt Q00613). The experiment in a line: ATG_HSE_CIS: Attagene CIS-FACTORIAL HepG2 Assay for human Heat Shock Transcription Factor 1 (HSE) (AID 2282953). Conditions: HepG2 HSE cis-reporter, Attagene RNA transcription; actives raise or lower the signal. The method, boiled down:
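Endogenous transcription factor activity captured via cis-promoter reporter units transfected into HepG2; treatment lasted 24 h. Fluorescence intensity of reporter fragments analysed with bidirectional curve fitting, DMSO baseline.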

Assay [16] is described as follows: ATG_MRE_CIS: Attagene CIS-FACTORIAL HepG2 Assay for human Metal Responsive Element (MRE) (AID 2282954). Conditions: HepG2 MRE cis-reporter transcription, Attagene multiplex; actives raise or lower the signal. The method, boiled down: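 Step one: transfect HepG2 with cis-regulated reporter units. Step two: dose 24 h. Step three: isolate RNA, RT-PCR, 6-FAM label, HpaI digest, capillary electrophoresis. Fit bidirectionally to DMSO.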

The nature of assay [17]: ATG_PBREM_CIS: Attagene CIS-FACTORIAL HepG2 Assay for human Phenobarbital-responsive Enhancer Module (PBREM) (AID 2282955). Conditions: HepG2 PBREM cis-reporter, Attagene multiplexed transcription; actives raise or lower the signal. The method, boiled down:
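Endogenous transcription factors in human liver HepG2 cells drive a PBREM cis-element reporter, whose transcript level after 24 h treatment is quantified by RT-PCR with capillary electrophoresis; activity fitted in both directions against DMSO.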

Assay [18] is described as follows: ATG_ERE_CIS: Attagene CIS-FACTORIAL HepG2 Assay for Estrogen Response Element (ERE) (AID 2282940). Conditions: HepG2 ERE cis-reporter, Attagene RNA transcript; actives raise or lower the signal. The method, boiled down:
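Fluorescence of capillary-separated, FAM-labelled reporter cDNA fragments indicates reporter mRNA levels in HepG2 cells exposed to chemicals for 24 h. Transient transfection with cis-regulated units; data fitted in both directions against DMSO.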

The nature of assay [19]: ATG_GRE_CIS: Attagene CIS-FACTORIAL HepG2 Assay for human Glucocorticoid Response Elements (GRE) (AID 2282947). Conditions: HepG2 GRE cis-reporter, Attagene multiplex mRNA; actives raise or lower the signal. The method, boiled down: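 Following 24 h chemical exposure of transiently transfected HepG2 cells, total RNA was reverse-transcribed and reporter cDNA amplified, fluorescently labelled and sized by capillary electrophoresis. Signal gain or loss was fitted relative to DMSO vehicle.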

Sequence of Heat shock factor protein 1 (Homo sapiens) (Q00613 whole entry, looked up, the tested form may be a part): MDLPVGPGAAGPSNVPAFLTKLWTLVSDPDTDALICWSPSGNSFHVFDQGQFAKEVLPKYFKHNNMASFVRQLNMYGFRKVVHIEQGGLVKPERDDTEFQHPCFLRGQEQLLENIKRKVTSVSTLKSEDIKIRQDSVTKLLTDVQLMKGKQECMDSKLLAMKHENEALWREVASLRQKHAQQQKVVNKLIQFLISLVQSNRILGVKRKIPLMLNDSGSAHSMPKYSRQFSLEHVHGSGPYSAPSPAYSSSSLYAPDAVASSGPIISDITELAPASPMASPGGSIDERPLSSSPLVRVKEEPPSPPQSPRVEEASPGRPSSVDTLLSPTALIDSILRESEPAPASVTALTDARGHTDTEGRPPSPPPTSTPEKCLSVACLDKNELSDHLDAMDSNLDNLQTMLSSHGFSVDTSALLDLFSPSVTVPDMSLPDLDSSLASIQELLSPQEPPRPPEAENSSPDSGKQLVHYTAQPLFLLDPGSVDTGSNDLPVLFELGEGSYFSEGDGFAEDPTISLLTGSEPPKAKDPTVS
Sequence of Hepatocyte nuclear factor 6 (Homo sapiens) (Q9UBC0 whole entry, looked up, the tested form may be a part): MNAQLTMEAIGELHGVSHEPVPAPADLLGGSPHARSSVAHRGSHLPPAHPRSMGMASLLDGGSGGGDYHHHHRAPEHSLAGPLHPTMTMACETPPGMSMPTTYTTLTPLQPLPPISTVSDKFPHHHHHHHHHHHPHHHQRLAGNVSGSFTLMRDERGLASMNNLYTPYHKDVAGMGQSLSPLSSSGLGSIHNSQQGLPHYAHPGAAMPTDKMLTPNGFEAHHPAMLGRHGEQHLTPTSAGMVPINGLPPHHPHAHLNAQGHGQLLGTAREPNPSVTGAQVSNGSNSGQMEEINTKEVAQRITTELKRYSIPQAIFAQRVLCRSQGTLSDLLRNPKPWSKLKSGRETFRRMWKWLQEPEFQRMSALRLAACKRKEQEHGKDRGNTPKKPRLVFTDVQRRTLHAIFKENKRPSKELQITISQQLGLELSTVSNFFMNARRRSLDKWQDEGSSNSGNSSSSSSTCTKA
Sequence of Hypoxia-inducible factor 1-alpha (Homo sapiens) (Q16665 whole entry, looked up, the tested form may be a part): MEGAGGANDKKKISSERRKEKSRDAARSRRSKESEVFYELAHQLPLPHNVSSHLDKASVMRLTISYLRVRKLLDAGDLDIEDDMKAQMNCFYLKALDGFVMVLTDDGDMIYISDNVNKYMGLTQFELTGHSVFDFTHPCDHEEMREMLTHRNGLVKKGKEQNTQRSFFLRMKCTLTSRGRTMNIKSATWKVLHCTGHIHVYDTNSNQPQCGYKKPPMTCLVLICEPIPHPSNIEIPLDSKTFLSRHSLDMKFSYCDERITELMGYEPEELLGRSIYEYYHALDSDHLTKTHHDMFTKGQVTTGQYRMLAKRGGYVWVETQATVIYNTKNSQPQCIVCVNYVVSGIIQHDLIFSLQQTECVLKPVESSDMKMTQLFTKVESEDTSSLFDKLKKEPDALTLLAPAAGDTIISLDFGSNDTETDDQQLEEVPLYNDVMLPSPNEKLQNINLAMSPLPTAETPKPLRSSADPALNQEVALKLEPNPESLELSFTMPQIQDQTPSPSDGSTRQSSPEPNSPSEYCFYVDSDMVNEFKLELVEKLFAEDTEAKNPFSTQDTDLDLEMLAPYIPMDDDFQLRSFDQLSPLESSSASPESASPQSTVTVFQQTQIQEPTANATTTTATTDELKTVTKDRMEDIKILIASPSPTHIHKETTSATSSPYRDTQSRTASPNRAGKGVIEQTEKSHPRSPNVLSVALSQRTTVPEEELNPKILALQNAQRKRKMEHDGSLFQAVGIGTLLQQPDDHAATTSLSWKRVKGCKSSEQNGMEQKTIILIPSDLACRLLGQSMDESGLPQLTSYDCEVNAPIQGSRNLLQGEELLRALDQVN
Sequence of Hepatocyte nuclear factor 3-beta (Homo sapiens) (Q9Y261 whole entry, looked up): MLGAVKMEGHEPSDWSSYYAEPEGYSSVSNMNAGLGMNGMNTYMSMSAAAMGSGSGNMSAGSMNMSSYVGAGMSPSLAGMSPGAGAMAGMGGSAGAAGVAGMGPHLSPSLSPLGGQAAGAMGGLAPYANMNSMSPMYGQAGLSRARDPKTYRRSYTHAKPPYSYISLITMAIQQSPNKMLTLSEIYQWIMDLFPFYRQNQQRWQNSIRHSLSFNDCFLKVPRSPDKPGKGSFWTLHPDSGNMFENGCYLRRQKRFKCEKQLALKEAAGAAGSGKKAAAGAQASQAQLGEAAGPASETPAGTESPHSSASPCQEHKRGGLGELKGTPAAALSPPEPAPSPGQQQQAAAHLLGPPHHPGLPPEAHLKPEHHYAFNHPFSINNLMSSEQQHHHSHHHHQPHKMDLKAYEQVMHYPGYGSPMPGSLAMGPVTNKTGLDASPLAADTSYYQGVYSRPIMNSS

As for `C1=Cc2ccccc2C1`, the outcome in [1], in [2], in assay [3], in [4], in [5] and in assay [6] was inactive. The result in [7], in assay [8], in assay [9], in assay [10], in [11] and in assay [12] was inactive. The call in assay [13], in [14], in assay [15], in [16] and in assay [17] was inactive.
Consider `CC(C)c1ccc(C=O)cc1`, for which the outcome in assay [1], in assay [2], in [3], in [4], in assay [18] and in [5] was inactive. In addition, the result in assay [6], in [7], in [9], in [19], in assay [10] and in assay [11] was inactive. Besides, the molecule was called inactive in assay [12], in assay [13], in assay [14], in [15], in [16] and in assay [17].
Turning to `CN1C(=O)N(C)C(O)C1O` (stereo not drawn), the outcome in assay [1], in assay [2], in [3], in assay [4], in assay [18] and in assay [5] was inactive. Also, the molecule was called inactive in [6], in assay [7], in [9], in assay [19], in assay [10] and in assay [11]. The call in [12], in assay [13], in assay [14], in [16] and in assay [17] was inactive.
As for `COC(=O)/C=C\C(=O)O`, the result in assay [1], in [2], in assay [3], in assay [4], in assay [18] and in assay [5] was inactive. Besides, the result in assay [6], in assay [7], in [9], in assay [19], in [10] and in assay [11] was inactive. Besides, the result in assay [12], in assay [13], in assay [14], in [16] and in assay [17] was inactive.
The term AC50 denotes the midpoint of the concentration-response curve, whichever way the signal moves. Regarding `O=C1CCCCCCCCCCCCCCCO1`, the outcome in assay [1], in [2], in assay [3], in assay [4], in [18] and in [5] was inactive. Moreover, the outcome in [6], in assay [7], in assay [9], in assay [19], in [10] and in assay [11] was inactive. The call in assay [12] and in assay [14] was inactive. Besides, the AC50 in assay [13] is 122 µM (active); in assay [15] it was 160 µM (active); in assay [16], 180 µM (active).
In the case of `CCCc1ccc(OC)cc1`, the outcome in assay [1], in assay [2], in assay [3], in assay [4], in assay [5] and in assay [6] was inactive. The call in [7], in [8], in assay [9], in assay [19], in assay [11] and in [12] was inactive. Moreover, the result in [13], in assay [14], in [15] and in assay [16] was inactive.
As for `COC=O`, the result in assay [1], in assay [2], in assay [3], in assay [4], in assay [18] and in assay [5] was inactive. The outcome in assay [6], in [7], in assay [9], in assay [10], in assay [11] and in assay [12] was inactive. Moreover, the molecule was called inactive in assay [13], in assay [15], in assay [16] and in assay [17].

(Values after PubChem BioAssay (EPA / NIEHS).)
